PubChem BioAssay (NCATS)
Inconclusive results are not listed. Active and inactive are the calls of the source. Calls come from the whole dose curve; as a rule, active = well fitted curve in the direction sought with a large enough effect; inconclusive = small, poorly fitted or top-dose-only effect, or another doubt; inactive = no such curve, though single readings can be large; an effect the other way counts as inactive or inconclusive.

Legend:
[1] = qHTS of pediatric cancer cell lines to identify multiple opportunities for drug repurposing: Confirmatory screen for NB1643 cells (AID 1347109); note: nearly all actives have a fitted effect of over 45% in size; note: potency is the fitted concentration of half-maximal effect;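 for activity change, negative = cytotoxic: plate controls were DMSO for no effect and bortezomib for full effect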
Procedure, shortened: (§1)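 Viability after 48 h compound treatment at 37C, 500-1,000 cells/well, read as ATP luminescence with CellTiter-Glo. Primary screens used 11-point (MIPE, 0.78 nM-46 µM) or 8-point (NPC, 0.59 nM-46 µM) final concentrations; follow-up screens used 11-point dilutions.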

[2] = qHTS of pediatric cancer cell lines to identify multiple opportunities for drug repurposing: Confirmatory screen for A673 cells (AID 1347110); note: potency is the fitted concentration of half-maximal effect; nearly all actives have a fitted effect of over 65% in size
Procedure, shortened: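 Forty-eight-hour viability assay. Follow-up compounds ran at 11-point dilutions; positive control bortezomib at 2.3 uM final, neutral control DMSO.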

[3] = qHTS of pediatric cancer cell lines to identify multiple opportunities for drug repurposing: Confirmatory screen for SK-N-MC cells (AID 1347111); conditions: SK-N-MC cell viability;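 note: potency is the fitted concentration of half-maximal effect; cells exposed to compound for 48 h before the readout; nearly all actives have a fitted effect of over 70% in size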
Procedure, shortened: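 SK-N-MC cells at 500-1,000 cells/well in growth media were pre-incubated 5 h, then exposed to compounds at 11-point dilutions for 48 h at 37 degrees C, 5% CO2. Viability was read as CellTiter-Glo luminescence.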

[4] = qHTS of pediatric cancer cell lines to identify multiple opportunities for drug repurposing: Confirmatory screen for BT-12 cells (AID 1347112); note: nearly all actives have a fitted effect of over 55% in size; for activity change, negative = cytotoxic: % is set by controls: 0 for no effect and ±100 for the full control effect
Procedure, shortened: as §1

[5] = qHTS of pediatric cancer cell lines to identify multiple opportunities for drug repurposing: Primary screen for SK-N-MC cells (AID 1347093); note: potency is the fitted concentration of half-maximal effect;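 for activity change, negative = cytotoxic: series mostly up to about 46 µM; plate controls were DMSO neutral control for no effect and bortezomib for full effect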
Procedure, shortened: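 Metabolically active cells were quantified by ATP-dependent luminescence (CellTiter-Glo, 15 min at room temperature) following 48 h treatment. Cells had been plated at 500-1,000 per well and settled for 5 h beforehand.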

[6] = qHTS of pediatric cancer cell lines to identify multiple opportunities for drug repurposing: Primary screen for BT-37 cells (AID 1347094); note: potency is the fitted concentration of half-maximal effect;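 for activity change, negative = cytotoxic: series mostly up to about 57 µM; plate controls were DMSO for no effect and bortezomib for full effect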
Procedure, shortened: (§2)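 CRCs from 8- or 11-point titrations (lowest final 0.59 nM NPC, 0.78 nM MIPE). Cell viability: CellTiter-Glo after 48 h incubation, 15 min room-temperature development, luminescence imaging.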

[7] = qHTS of pediatric cancer cell lines to identify multiple opportunities for drug repurposing: Primary screen for NB-EBc1 cells (AID 1347095); note: potency is the fitted concentration of half-maximal effect;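 for activity change, negative = cytotoxic: plate controls were DMSO neutral control for no effect and bortezomib for full effect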
Procedure, shortened: as §2

[8] = qHTS of pediatric cancer cell lines to identify multiple opportunities for drug repurposing: Primary screen for U-2 OS cells (AID 1347096); note: nearly all actives have a fitted effect of over 50% in size; note: potency is the fitted concentration of half-maximal effect;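 for activity change, negative = cytotoxic: plate controls were DMSO wells for no effect and bortezomib positive control wells for full effect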
Procedure, shortened: as §1

[9] = qHTS of pediatric cancer cell lines to identify multiple opportunities for drug repurposing: Primary screen for Saos-2 cells (AID 1347097); note: nearly all actives have a fitted effect of over 40% in size; note: potency is the fitted concentration of half-maximal effect; for activity change, negative = cytotoxic: % is set by controls: 0 for no effect and ±100 for the full control effect
Procedure, shortened: as §2

[10] = qHTS of pediatric cancer cell lines to identify multiple opportunities for drug repurposing: Primary screen for SK-N-SH cells (AID 1347098); note: nearly all actives have a fitted effect of over 65% in size; note: potency is the fitted concentration of half-maximal effect;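 for activity change, negative = cytotoxic: DMSO served as neutral control and bortezomib at 2.3 µM as positive control; % is set by controls: 0 for no effect and ±100 for the full control effect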
Procedure, shortened: (§3)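 Cells (500-1,000/well) rested 5 h, then received compounds for 48 h; metabolically active cells were measured by CellTiter-Glo luminescence. Final concentrations spanned up to 46 µM (MIPE, 11-point) or 0.59 nM-46 µM (NPC, 8-point) in primary screens, 11-point in follow-ups.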

[11] = qHTS of pediatric cancer cell lines to identify multiple opportunities for drug repurposing: Primary screen for NB1643 cells (AID 1347099); note: nearly all actives have a fitted effect of over 50% in size; note: potency is the fitted concentration of half-maximal effect;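 for activity change, negative = cytotoxic: plate controls were DMSO neutral control for no effect and bortezomib positive control for full effect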
Procedure, shortened: as §2

[12] = qHTS of pediatric cancer cell lines to identify multiple opportunities for drug repurposing: Primary screen for LAN-5 cells (AID 1347100); note: potency is the fitted concentration of half-maximal effect;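 for activity change, negative = cytotoxic: plate controls were DMSO neutral control for no effect and bortezomib positive control for full effect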
Procedure, shortened: as §1

[13] = qHTS of pediatric cancer cell lines to identify multiple opportunities for drug repurposing: Primary screen for BT-12 cells (AID 1347101); note: nearly all actives have a fitted effect of over 25% in size;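 for activity change, negative = cytotoxic: plate controls were DMSO for no effect and bortezomib positive control for full effect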
Procedure, shortened: as §3

[14] = qHTS of pediatric cancer cell lines to identify multiple opportunities for drug repurposing: Primary screen for Rh18 cells (AID 1347102); note: nearly all actives have a fitted effect of over 65% in size; for activity change, negative = cytotoxic: % is set by controls: 0 for no effect and ±100 for the full control effect
Procedure, shortened: as §1

[15] = qHTS of pediatric cancer cell lines to identify multiple opportunities for drug repurposing: Primary screen for RD cells (AID 1347104);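 note: plate controls were DMSO for no effect and bortezomib for full effect; nearly all actives have a fitted effect of over 55% in size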
Procedure, shortened: as §2

[16] = qHTS of pediatric cancer cell lines to identify multiple opportunities for drug repurposing: Primary screen for MG 63 (6-TG R) cells (AID 1347105); note: nearly all actives have a fitted effect of over 50% in size
Procedure, shortened: as §2

[17] = qHTS of pediatric cancer cell lines to identify multiple opportunities for drug repurposing: Primary screen for control Hh wild type fibroblast cells (AID 1347106);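 note: series mostly up to about 46 µM; % is set by controls: 0 for no effect and ±100 for the full control effect; a drop in luminescence marks cytotoxicity and a rise apparent proliferation; nearly all actives have a fitted effect of over 55% in size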
Procedure, shortened: as §1

[18] = qHTS of pediatric cancer cell lines to identify multiple opportunities for drug repurposing: Primary screen for Rh41 cells (AID 1347108); note: nearly all actives have a fitted effect of over 70% in size;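 for activity change, negative = cytotoxic: series mostly up to about 46 µM; luminescence drop marks cytotoxic hits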
Procedure, shortened: as §2

[19] = qHTS of pediatric cancer cell lines to identify multiple opportunities for drug repurposing: Primary screen for OHS-50 cells (AID 1347103); note: nearly all actives have a fitted effect of over 40% in size;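 for activity change, negative = cytotoxic: plate controls were DMSO neutral control for no effect and bortezomib positive control for full effect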
Procedure, shortened: as §3

[20] = qHTS of pediatric cancer cell lines to identify multiple opportunities for drug repurposing: Primary screen for Rh30 cells (AID 1347107); note: nearly all actives have a fitted effect of over 75% in size
Procedure, shortened: as §1

C[C@]12C=CC(=O)C=C1CC[C@H]1[C@@H]3C[C@@H](O)[C@](O)(C(=O)CO)[C@@]3(C)C[C@H](O)[C@@]12F
active: Potency [1] 6570 nM | Potency [2] 1040 nM | Potency [3] 7370 nM

CN/C(=C\[N+](=O)[O-])NCCSCc1ccc(CN(C)C)o1
inactive: Potency [1] | Potency [4]
active: Potency [2] 5220 nM | Potency [3] 11700 nM

C[C@]12CCC(=O)C=C1CC[C@@H]1[C@@H]2CC[C@@]2(C)[C@H]1CC[C@]2(O)C(=O)CO
inactive: Potency [5] | Potency [6] | Potency [7] | Potency [8] | Potency [9] | Potency [10] | Potency [11] | Potency [12] | Potency [13] | Potency [14] | Potency [15] | Potency [16] | outcome [17] | Potency [18]

Nc1c2c(nc3ccccc13)CCCC2O (stereo unspecified)
inactive: Potency [5] | Potency [6] | Potency [7] | Potency [8] | Potency [9] | Potency [11] | Potency [12] | Potency [13] | Potency [14] | Potency [19] | Potency [15] | Potency [16] | outcome [17] | Potency [18]

CC(C)(C)NCC(O)c1cc(O)cc(O)c1 (stereo unspecified)
inactive: Potency [5] | Potency [6] | Potency [7] | Potency [8] | Potency [9] | Potency [11] | Potency [12] | Potency [13] | Potency [14] | Potency [19] | Potency [16] | outcome [17] | Potency [20] | Potency [18]

C[n+]1cc2c3c(ccc2c2ccc4cc5c(cc4c21)OCO5)OCO3
active: Potency [5] 1300 nM | Potency [6] 2130 nM | Potency [7] 1030 nM | Potency [8] 2910 nM | Potency [9] 4110 nM | Potency [10] 1500 nM | Potency [11] 1160 nM | Potency [12] 1160 nM | Potency [13] 1690 nM | Potency [14] 2060 nM | Potency [19] 2130 nM | Potency [16] 2310 nM | Potency [20] 2590 nM | Potency [18] 2590 nM | Potency [1] 1020 nM | Potency [2] 1150 nM | Potency [3] 1290 nM | Potency [4] 3230 nM

CCCN1C[C@H](CSC)C[C@@H]2c3cccc4[nH]cc(c34)C[C@H]21
inactive: Potency [5] | Potency [6] | Potency [7] | Potency [8] | Potency [9] | Potency [10] | Potency [11] | Potency [12] | Potency [13] | Potency [14] | Potency [16] | outcome [17] | Potency [20] | Potency [18]

NCCCNCCSP(=O)(O)O
inactive: activity change, negative = cytotoxic [5] -14.6% [at 9.22 µM] | activity change, negative = cytotoxic [6] 7.29% [at 11.5 µM] | activity change, negative = cytotoxic [7] 10.2% [at 9.22 µM] | activity change, negative = cytotoxic [8] 2.93% [at 9.22 µM] | activity change, negative = cytotoxic [9] -20.9% [at 9.22 µM] | activity change, negative = cytotoxic [11] 7.51% [at 9.22 µM] | activity change, negative = cytotoxic [12] 27.4% [at 9.22 µM] | activity change, negative = cytotoxic [13] 8.37% [at 11.5 µM] | activity change, negative = cytotoxic [14] 9.05% [at 9.22 µM] | activity change, negative = cytotoxic [19] 5.02% [at 11.5 µM] | activity change, negative = cytotoxic [15] 5.99% [at 9.22 µM] | activity change, negative = cytotoxic [16] -7.37% [at 9.22 µM] | activity change, negative = cytotoxic [17] 2.73% [at 9.22 µM] | activity change, negative = cytotoxic [18] 20.1% [at 9.22 µM] | activity change, negative = cytotoxic [4] 1.94% [at 9.58 µM]

NC(=Nc1ccccc1)Nc1ccccc1
inactive: Potency [5] | Potency [6] | Potency [7] | Potency [8] | Potency [9] | Potency [11] | Potency [12] | Potency [13] | Potency [14] | Potency [19] | Potency [15] | Potency [16] | outcome [17] | Potency [20] | Potency [18]
